Test results from PubChem BioAssay (Tox21).
Records with an inconclusive call do not appear. A call without a number means that no potency is given here. The source made the active and inactive calls. Unless noted, calls follow the shape of the dose curve; as a rule, active = well fitted curve in the direction sought with a large enough effect in the repeat runs; inconclusive = weak or mixed curves; inactive = flat fitted curve, though single readings scatter.

What was measured:
[1] = qHTS assay to test for compound auto fluorescence at 535 nm (green) in HEK293 cells (AID 720680)
[2] = qHTS assay to test for compound auto fluorescence at 535 nm (green) in HEK293 cell free culture (AID 720682)
Outline: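 Compounds were pin-transferred into cell-free DMEM with 10% FBS, and green fluorescence was read at excitation 485 nm and emission 535 nm. Intensities were expressed as fluorescein-equivalent values.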

[3] = qHTS assay to test for compound auto fluorescence at 590 nm (red) in HEK293 cell free culture (AID 720683)
Outline: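 Tox21 10K library compounds were pinned into cell-free DMEM with 10% FBS and fluorescence was read at excitation 540 nm. Activity is expressed as Rose Bengal sodium equivalency.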

[4] = qHTS assay to test for compound auto fluorescence at 590 nm (red) in HepG2 cell free culture (AID 720684)
Outline: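 Measured in medium alone (MEM containing 10% FBS) following pintool addition of compound; emission at 590 nm with 540 nm excitation, referenced to Rose Bengal sodium.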

[5] = qHTS assay to test for compound auto fluorescence at 460 nm (blue) in HepG2 cell free culture (AID 720685)
Outline: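 Compound (23 nL) or DMSO pinned into cell-free MEM with 10% FBS; blue fluorescence read at 405/460 nm excitation/emission, expressed as auto-fluorescence equivalency to triamterene.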

[6] = qHTS assay to test for compound auto fluorescence at 535 nm (green) in HepG2 cell free culture (AID 720686)
[7] = qHTS assay to test for compound auto fluorescence at 460 nm (blue) in HepG2 cells (AID 720687)
Outline: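 Cells (2,000/well in MEM with 10% FBS) attached overnight at 37 C, then were exposed to compound or DMSO for 1 hr at 37 C, 5% CO2. Fluorescence read at Ex/Em 405/460 nm, expressed as triamterene-equivalent signal.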

[8] = target: Glucocorticoid receptor (Homo sapiens) (UniProt P04150); test: qHTS assay to identify small molecule agonists of the glucocorticoid receptor (GR) signaling pathway (AID 720691; active = well fitted activation curve with a large enough effect in the signal ratio in the repeat runs, not every such curve was filed as active; the % refers to the signal ratio; also: potency is read from the fitted curve at half-maximal effect)
Sequence of Glucocorticoid receptor (Homo sapiens) (P04150 whole entry, looked up): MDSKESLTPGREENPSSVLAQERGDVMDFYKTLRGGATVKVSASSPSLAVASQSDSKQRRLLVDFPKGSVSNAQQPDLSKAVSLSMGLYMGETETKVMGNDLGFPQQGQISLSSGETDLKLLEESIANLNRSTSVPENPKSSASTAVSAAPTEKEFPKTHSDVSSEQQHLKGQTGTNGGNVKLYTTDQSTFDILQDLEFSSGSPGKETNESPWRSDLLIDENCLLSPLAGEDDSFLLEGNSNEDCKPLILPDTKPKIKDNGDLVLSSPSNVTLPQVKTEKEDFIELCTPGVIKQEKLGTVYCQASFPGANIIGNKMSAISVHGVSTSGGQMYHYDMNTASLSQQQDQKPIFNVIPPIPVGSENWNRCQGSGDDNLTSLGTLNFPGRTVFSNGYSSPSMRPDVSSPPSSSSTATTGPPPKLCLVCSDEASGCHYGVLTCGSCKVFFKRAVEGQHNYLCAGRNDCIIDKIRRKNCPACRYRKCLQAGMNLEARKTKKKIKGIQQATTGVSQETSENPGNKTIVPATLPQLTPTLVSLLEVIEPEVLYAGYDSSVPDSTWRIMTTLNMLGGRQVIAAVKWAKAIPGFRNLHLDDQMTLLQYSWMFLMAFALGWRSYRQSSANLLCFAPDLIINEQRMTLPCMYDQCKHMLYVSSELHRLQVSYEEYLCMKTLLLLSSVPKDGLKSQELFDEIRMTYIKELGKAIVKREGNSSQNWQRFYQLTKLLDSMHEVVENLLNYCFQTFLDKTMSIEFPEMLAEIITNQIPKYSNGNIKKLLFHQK
Outline: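 Agonist mode in a HeLa line carrying a GRE-controlled beta-lactamase reporter. Compounds act for 18 h at 37 C before a 2 h room-temperature FRET substrate step and fluorescence reading.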

[9] = target: Glucocorticoid receptor (Homo sapiens) (UniProt P04150); test: qHTS assay to identify small molecule antagonists of the glucocorticoid receptor (GR) signaling pathway (AID 720692; active = well fitted inhibition curve with a large enough effect in the signal ratio in the repeat runs, not every such curve was filed as active; the % refers to the signal ratio; also: potency is read from the fitted curve at half-maximal effect)
Outline: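 Cells plated, rested 4 h at 37 C/5% CO2; compounds in DMSO pin-transferred; dexamethasone added to 5 nM final; 18 h at 37 C; B/G FRET substrate added, 2 h room temperature; fluorescence measured.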

SMILES: CC(=O)[O-].[Tl+]
- outcome [1]: inactive
- outcome [2]: inactive
- outcome [3]: inactive
- outcome [4]: inactive
- Potency [5]: inactive
- outcome [6]: inactive
- Potency [7]: inactive

SMILES: Oc1c(Cl)c(Cl)cc(Cl)c1Cl
- outcome [1]: inactive
- outcome [2]: inactive
- outcome [3]: inactive
- outcome [4]: inactive
- Potency [5]: inactive
- outcome [6]: inactive
- Potency [7]: inactive

SMILES: CC1(C)CN=C(NN=C(/C=C/c2ccc(C(F)(F)F)cc2)/C=C/c2ccc(C(F)(F)F)cc2)NC1
- outcome [1]: inactive
- outcome [2]: inactive
- outcome [3]: inactive
- outcome [4]: inactive
- Potency [5]: inactive
- outcome [6]: inactive
- Potency [7]: inactive

SMILES: CC(C)N1C(=O)N(c2ccccc2)CSC1=NC(C)(C)C
- outcome [1]: inactive
- outcome [2]: inactive
- outcome [3]: inactive
- outcome [4]: inactive
- Potency [5]: inactive
- outcome [6]: inactive
- Potency [7]: inactive
- Potency [8]: inactive

SMILES: Cc1cc(C(F)(C(F)(F)F)C(F)(F)F)ccc1NC(=O)c1cccc(I)c1C(=O)NC(C)(C)CS(C)(=O)=O
- outcome [1]: inactive
- outcome [2]: inactive
- outcome [3]: inactive
- outcome [4]: inactive
- Potency [5]: inactive
- outcome [6]: inactive
- Potency [7]: inactive
- Potency [8]: inactive

SMILES: O=C(Nc1ccc2[nH]ccc2c1)c1cc2cc(F)ccc2n1Cc1cccc(F)c1
- outcome [1]: inactive
- outcome [2]: inactive
- outcome [3]: inactive
- outcome [4]: inactive
- Potency [5]: inactive
- outcome [6]: inactive
- Potency [7]: inactive

SMILES: ClC(Cl)=C(c1ccc(Cl)cc1)c1ccc(Cl)cc1
- outcome [1]: inactive
- outcome [2]: inactive
- outcome [3]: inactive
- outcome [4]: inactive
- Potency [5]: inactive
- outcome [6]: inactive
- Potency [7]: inactive
- Potency [8]: inactive
- Potency [9]: inactive

SMILES: CCOCCOC(C)=O
- outcome [1]: inactive
- outcome [2]: inactive
- outcome [3]: inactive
- outcome [4]: inactive
- Potency [5]: inactive
- outcome [6]: inactive
- Potency [7]: inactive
- Potency [8]: inactive

SMILES: ClC1=C(Cl)C2(Cl)C3C(Cl)C(Cl)CC3C1(Cl)C2(Cl)Cl (configuration not stated)
- outcome [1]: inactive
- outcome [2]: inactive
- outcome [3]: inactive
- outcome [4]: inactive
- Potency [5]: inactive
- outcome [6]: inactive
- Potency [7]: inactive

SMILES: BrC(Br)Br
- outcome [1]: inactive
- outcome [2]: inactive
- outcome [3]: inactive
- outcome [4]: inactive
- Potency [5]: inactive
- outcome [6]: inactive
- Potency [7]: inactive
- Potency [8]: inactive

SMILES: COc1cccc(C(=O)CCN[C@@H](C)[C@H](O)c2ccccc2)c1
- outcome [1]: inactive
- outcome [2]: inactive
- outcome [3]: inactive
- outcome [4]: inactive
- Potency [5]: inactive
- outcome [6]: inactive
- Potency [7]: inactive
- Potency [8]: inactive

SMILES: CC(=O)O[C@H]1CC[C@@]2(C)C(=CC[C@@H]3[C@@H]2CC[C@]2(C)C(=O)CC[C@@H]32)C1
- outcome [1]: inactive
- outcome [2]: inactive
- outcome [4]: inactive
- Potency [5]: inactive
- outcome [6]: inactive
- Potency [7]: inactive
- Potency [8]: inactive
- Potency [9]: inactive

SMILES: ClC(Cl)=C(Cl)Cl
- outcome [1]: inactive
- outcome [2]: inactive
- outcome [3]: inactive
- outcome [4]: inactive
- Potency [5]: inactive
- outcome [6]: inactive
- Potency [7]: inactive

SMILES: CCCCCCCCCCCCCCC(Br)C(=O)O (configuration not stated)
- outcome [1]: inactive
- outcome [2]: inactive
- outcome [3]: inactive
- outcome [4]: inactive
- Potency [5]: inactive
- outcome [6]: inactive
- Potency [7]: inactive

SMILES: CN(C)[C@@H]1C(=O)C(C(N)=O)=C(O)[C@@]2(O)C(=O)C3=C(O)c4c(O)ccc(Cl)c4[C@@](C)(O)[C@H]3C[C@@H]12
- outcome [1]: inactive
- outcome [2]: inactive
- outcome [3]: inactive
- outcome [4]: inactive
- Potency [5]: inactive
- outcome [6]: inactive
- Potency [7]: inactive
- Potency [8]: inactive
- Potency [9]: inactive

SMILES: CC(C)CCCCCCCOP(=O)(Oc1ccccc1)Oc1ccccc1
- outcome [1]: inactive
- outcome [2]: inactive
- outcome [3]: inactive
- outcome [4]: inactive
- Potency [5]: inactive
- outcome [6]: inactive
- Potency [7]: inactive
- Potency [8]: inactive
- Potency [9]: inactive

SMILES: O=[N+]([O-])O.O=[N+]([O-])O.[Cd]
- outcome [1]: inactive
- outcome [2]: inactive
- outcome [4]: inactive
- Potency [5]: inactive
- outcome [6]: inactive
- Potency [7]: inactive
- Potency [8]: 0.389 µM (active)
- Potency [9]: 43.6 µM (active)

SMILES: O=C(O)c1cc[c]([Hg][Cl])cc1
- outcome [1]: inactive
- outcome [2]: inactive
- outcome [3]: inactive
- outcome [4]: inactive
- Potency [5]: inactive
- outcome [6]: inactive
- Potency [7]: inactive
- Potency [9]: inactive

SMILES: BrC(Br)C(Br)(Br)Br
- outcome [1]: inactive
- outcome [2]: inactive
- outcome [4]: inactive
- Potency [5]: inactive
- outcome [6]: inactive
- Potency [7]: inactive
- Potency [8]: inactive

SMILES: CC(C)CC(C)Nc1ccc(Nc2ccccc2)cc1 (configuration not stated)
- outcome [1]: inactive
- outcome [2]: inactive
- outcome [3]: inactive
- outcome [4]: inactive
- Potency [5]: inactive
- outcome [6]: inactive
- Potency [7]: inactive

SMILES: Clc1ccc(C(c2ccc(Cl)cc2)C(Cl)(Cl)Cl)cc1
- outcome [1]: inactive
- outcome [2]: inactive
- outcome [3]: inactive
- outcome [4]: inactive
- Potency [5]: inactive
- outcome [6]: inactive
- Potency [7]: inactive
- Potency [9]: 43.6 µM (active)

SMILES: O=CC(Br)(Br)Br
- outcome [1]: inactive
- outcome [2]: inactive
- outcome [3]: inactive
- outcome [4]: inactive
- Potency [5]: inactive
- outcome [6]: inactive
- Potency [7]: inactive

SMILES: CCCCCCCCCCCCCN1CC(C)OC(C)C1 (configuration not stated)
- outcome [1]: inactive
- outcome [2]: inactive
- outcome [4]: inactive
- Potency [5]: inactive
- outcome [6]: inactive
- Potency [7]: inactive
- Potency [8]: inactive
- Potency [9]: inactive
